Shown are actives, neighbours in structure and some others; about 0.78% of the full set was active somewhere.
APEX1 inh – blocks human APE1 abasic DNA cleavage; Potency, µM (series often up to 65.8 µM), most hits filed as inhibitors; recombinant APE1, TAMRA/BHQ-2 abasic DNA cleavage fluorescence; 350,000 tested, 0.35% active; also: nearly all actives have a fitted effect of over 55% in size
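Incision of a quenched TAMRA/BHQ-2 THF abasic-site duplex (50 nM) by 0.75 nM APE1, after 15 min compound preincubation, measured as fluorescence increase over three 60 s reads. Values normalized to buffer, DMSO and NSC13755 control wells.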
RECQ1 inh – RECQ1 (human) helicase inhibition; P46063; RECQ1 DNA unwinding, red fluorescence kinetic read; Potency, µM (highest dose often 57.3 µM), hits mostly inhibitors; 240,000 tested, 0.54% active; also: nearly all actives have a fitted effect of over 30% in size
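50 nM RECQ1T1 preincubated 15 min with compound in Tris pH 8.0 buffer with MgCl2, DTT, Tween-20 and 2.5 ug/ml poly(dI-dC); started with 200 nM TAMRA/BHQ-2 forked duplex and 2 mM ATP. Unwinding read as fluorescence (525/598 nm), two reads 2 h apart.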
BLM inh – blocks DNA unwinding by human BLM helicase; P54132; recombinant BLM DNA unwinding, fluorescence dequenching; Potency, µM (series often up to 56.1 µM), actives largely listed as inhibitors; 350,000 tested, 0.2% active; AID 2528; also: nearly all actives have a fitted effect of over 35% in size
Target sequence (P54132 whole entry, looked up): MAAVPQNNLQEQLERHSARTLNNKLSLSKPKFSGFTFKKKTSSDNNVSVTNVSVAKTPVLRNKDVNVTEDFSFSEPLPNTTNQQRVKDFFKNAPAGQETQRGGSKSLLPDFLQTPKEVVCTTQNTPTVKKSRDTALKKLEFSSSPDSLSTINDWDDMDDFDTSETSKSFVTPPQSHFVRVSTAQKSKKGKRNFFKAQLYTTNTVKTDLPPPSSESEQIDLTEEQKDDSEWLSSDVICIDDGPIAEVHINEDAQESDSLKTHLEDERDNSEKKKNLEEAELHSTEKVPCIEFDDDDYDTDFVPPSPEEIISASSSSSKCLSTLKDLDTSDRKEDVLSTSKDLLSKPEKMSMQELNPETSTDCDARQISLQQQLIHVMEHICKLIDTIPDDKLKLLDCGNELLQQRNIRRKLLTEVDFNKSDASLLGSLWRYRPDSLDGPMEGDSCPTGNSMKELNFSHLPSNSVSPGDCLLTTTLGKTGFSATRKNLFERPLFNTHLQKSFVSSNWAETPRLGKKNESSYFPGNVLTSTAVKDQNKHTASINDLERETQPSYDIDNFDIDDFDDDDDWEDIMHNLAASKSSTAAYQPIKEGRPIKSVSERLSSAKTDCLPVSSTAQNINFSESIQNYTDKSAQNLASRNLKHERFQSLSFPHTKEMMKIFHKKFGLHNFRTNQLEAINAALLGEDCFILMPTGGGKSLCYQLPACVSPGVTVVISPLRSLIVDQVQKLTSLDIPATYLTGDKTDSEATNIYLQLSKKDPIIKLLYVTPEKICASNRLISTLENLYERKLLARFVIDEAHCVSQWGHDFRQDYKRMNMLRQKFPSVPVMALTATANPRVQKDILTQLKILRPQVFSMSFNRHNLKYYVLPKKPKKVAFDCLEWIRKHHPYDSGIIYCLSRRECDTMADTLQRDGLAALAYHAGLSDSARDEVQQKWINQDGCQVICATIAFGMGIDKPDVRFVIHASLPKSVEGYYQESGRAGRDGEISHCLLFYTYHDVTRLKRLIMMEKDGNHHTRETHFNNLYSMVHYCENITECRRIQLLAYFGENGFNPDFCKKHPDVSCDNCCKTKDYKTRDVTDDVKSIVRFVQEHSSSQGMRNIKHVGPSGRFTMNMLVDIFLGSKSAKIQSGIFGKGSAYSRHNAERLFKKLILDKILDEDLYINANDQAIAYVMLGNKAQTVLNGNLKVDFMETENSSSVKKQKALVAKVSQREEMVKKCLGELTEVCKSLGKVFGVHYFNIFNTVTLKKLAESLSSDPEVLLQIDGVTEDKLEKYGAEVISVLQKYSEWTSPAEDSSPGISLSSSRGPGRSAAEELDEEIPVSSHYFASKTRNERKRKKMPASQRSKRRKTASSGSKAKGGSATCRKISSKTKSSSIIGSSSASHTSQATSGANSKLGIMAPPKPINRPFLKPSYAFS
L3MBTL1 block – L3MBTL1 (human) inhibition; 230,000 tested, 0.66% active; AID 485360; Potency, µM (top dose mostly 57.1 µM), usual class: inhibitors; AlphaScreen L3MBTL1–H3K9me1 peptide binding; also: nearly all actives have a fitted effect of over 60% in size
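First, the protein-peptide complex forms for 30 min at room temperature (L3MBTL1 50 nM, biotinylated H3K9me1 peptide 75 nM). Next, compounds are pin-transferred and incubated 30 min. Finally, AlphaScreen beads are added and read after 30 min.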
Large screens that a line does not name were inactive. Calls follow the shape of the dose curve; as a rule, active = well fitted curve in the direction sought with a large enough effect; inconclusive = small, poorly fitted or top-dose-only effect, or another doubt; inactive = no such curve, though single readings can be large; an effect the other way counts as inactive or inconclusive.

Cc1cccc(N2C(=O)C(CC(=O)Nc3cccc(F)c3)N(Cc3cccs3)C2=O)c1 (configuration not stated)	none (no result: APEX1 inh, RECQ1 inh, L3MBTL1 block)
Cc1ccc(C)c(N2CCN(C(=O)Cc3ccc(-n4c(=O)[nH]c5ccsc5c4=O)cc3)CC2)c1	none
CCOC(=O)c1ccc(NC(=S)N(CCCN2CCCC2)Cc2ccco2)cc1	L3MBTL1 block 35µM
O=C(Nc1cc(C(F)(F)F)cc(C(F)(F)F)c1)c1cc(Cl)ccc1O	none (no result: L3MBTL1 block)
CC(=O)Nc1ccc(NC(=O)C2C3C=CC(C3)C2C(=O)O)cc1 (configuration not stated)	APEX1 inh inconclusive (no result: RECQ1 inh)
Cc1cc(C)c(S(=O)(=O)/N=C2/C=C(SCC(=O)O)C(=O)c3ccccc32)cc1C	APEX1 inh inconclusive, RECQ1 inh inconclusive, BLM inh 32µM (no result: L3MBTL1 block)
NC(=S)NN=Cc1ccc(-c2ccc(S(=O)(=O)Nc3ncccn3)cc2)o1	L3MBTL1 block 28µM (no result: RECQ1 inh, BLM inh)
Nc1nc(=S)c2ncn(C3OC(CO)C(O)C3O)c2[nH]1 (configuration not stated)	APEX1 inh 25µM, RECQ1 inh inconclusive, BLM inh inconclusive, L3MBTL1 block 25µM
S=c1[nH]nc(-c2ccc(Cl)cc2)n1/N=C/C=C/c1ccco1	APEX1 inh inconclusive, RECQ1 inh inconclusive, BLM inh inconclusive, L3MBTL1 block 28µM
CCCCn1c(Nc2ccccc2)nc2ccccc21	none (no result: L3MBTL1 block)
CCCCCC(=O)N1CC2(CC(c3cccc(NC(=O)[C@@H]4CCC(=O)N4)c3)=NO2)C[C@@H]1C(N)=O (some centres not stated)	RECQ1 inh inconclusive (no result: L3MBTL1 block)
C=CCCCCCCCCCBr	none (no result: L3MBTL1 block)
O=S(=O)(Nc1ccc(-c2ccc(N3CCCC3)nn2)cc1)c1cccc(C(F)(F)F)c1	none (no result: APEX1 inh, RECQ1 inh, L3MBTL1 block)
Cc1cc(C)c(S(=O)(=O)/N=C2\C=C(NS(=O)(=O)c3ccccc3)C(=O)c3ccccc32)c(C)c1	none (no result: RECQ1 inh, L3MBTL1 block)
O=C(O)[C@@H](c1ccccc1)N1Cc2ccccc2C1=O	L3MBTL1 block 18µM
CC(C)OCCCN1C=C2C(=O)C(C)(OC(=O)C3CCCC3)C(=O)C=C2C=C1c1ccsc1 (configuration not stated)	none (no result: L3MBTL1 block)
CSC1=N/C(=C\c2ccc(C)o2)C(=O)S1	L3MBTL1 block 28µM
COc1ccc(NC(=O)c2oc3ccccc3c2NC(=O)c2cc(=O)c3c(C)cc(C)cc3o2)cc1	none (no result: APEX1 inh, RECQ1 inh, L3MBTL1 block)
Cc1cc(C)cc(/C=C/C2OCC(O)C2Oc2ccc(C3CCCC3)cc2)c1 (configuration not stated)	none (no result: L3MBTL1 block)
NNc1ccc(Cc2ccc(Cl)cc2Cl)nn1	L3MBTL1 block 13µM
CCCCCCCCCCCCCCCC(=O)C1=C(O)C(CO)OC1=O (configuration not stated)	APEX1 inh inconclusive, RECQ1 inh 35µM (no result: BLM inh, L3MBTL1 block)
CC(=O)Nc1ccc(NS(=O)(=O)c2c(C)nc3sccn3c2=O)cc1	none (no result: APEX1 inh, RECQ1 inh, L3MBTL1 block)
COc1ccc(CCC(=O)NCc2ccc3c(c2)CCN3C(=O)c2cccc(C)c2)cc1	none (no result: APEX1 inh, RECQ1 inh, L3MBTL1 block)
CN(C)c1nc(NC2CCC(NC(=O)c3ccc(F)c(F)c3)CC2)nc2ccccc12 (configuration not stated)	none (no result: L3MBTL1 block)
O=C(C[C@@H]1C/C=C\C[C@H](Cc2ccc(F)cc2)C(=O)OC[C@@H](Cc2c[nH]c3ccccc23)NC1=O)NCCO	APEX1 inh 12µM (no result: RECQ1 inh, BLM inh)
O=C(/C=C/c1ccc(O)c(O)c1)O[C@@H](C(=O)O)[C@@H](OC(=O)/C=C/c1ccc(O)c(O)c1)C(=O)O	APEX1 inh inconclusive (no result: BLM inh, L3MBTL1 block)
CN(C)Cc1cc(O)c(CN(C)C)cc1O	APEX1 inh inconclusive, L3MBTL1 block 3.2µM
CCCn1c(Nc2nc3ccccc3n2C)nc2ccccc21	L3MBTL1 block 18µM
O=C(O)c1ccc2c(c1)C(=O)N([C@H](Cc1ccc(O)c(O)c1)C(=O)O)C2=O	none
CCC(C)/C=C/C1=CC2=C(Cl)C(=O)C3(C)OC(=O)C(C(=O)C(C)C(C)O)C3C2=CO1 (configuration not stated)	APEX1 inh 10µM
COc1ccc(-c2csc(N(CCCN(C)C)C(=O)c3ccccc3C)n2)cc1	L3MBTL1 block 35µM (no result: RECQ1 inh)
Cn1ncc2c(Nc3cc(C(F)(F)F)ccc3Cl)ncnc21	none (no result: APEX1 inh, RECQ1 inh, L3MBTL1 block)
COCCN(CC(=O)Nc1cccc(C)c1C)C(=O)c1cc2c(s1)CCC2	APEX1 inh 15µM (no result: RECQ1 inh, BLM inh)
COc1cccc(C2=Nn3c(nnc3-c3cc(OC)ccc3OC)SC2)c1	none (no result: L3MBTL1 block)
CN(C)S(=O)(=O)c1cccc(NC(=S)Nc2cccc3cnccc23)c1	BLM inh 13µM
CCc1ccc(CNc2ccc(O)cc2)cc1	BLM inh inconclusive, L3MBTL1 block 7.9µM
O=C(CNC(=O)c1ccccc1)NCC1COc2ccccc2O1 (configuration not stated)	none (no result: L3MBTL1 block)
CC(C)Cn1c(N)c(C(=O)COC(=O)c2cc(-c3ccco3)nc3ccccc23)c(=O)n(C)c1=O	APEX1 inh 11µM, RECQ1 inh 20µM, BLM inh inconclusive, L3MBTL1 block 8.9µM
O=C1NC(=S)N(C(=O)c2ccc(F)cc2)/C1=C/c1ccccc1	BLM inh 22µM
Cc1ccc(Cl)cc1NC(=O)c1sc2nc(-c3ccccc3)cn2c1C	none (no result: APEX1 inh, RECQ1 inh, L3MBTL1 block)
CSC1=N/C(=C\c2ccc(C)s2)C(=O)S1	none
COc1ccc(C(=O)c2cn(CC(=O)Nc3ccc4c(c3)OCCO4)c3ccc(OC)cc3c2=O)cc1	BLM inh 10µM (no result: APEX1 inh, RECQ1 inh, L3MBTL1 block)
CNc1nc(Cl)nc2c1ncn2CC(COC(=O)C(C)(C)C)COC(=O)C(C)(C)C	none (no result: L3MBTL1 block)
Cn1c(=O)c(C(=O)COC(=O)c2cc(-c3ccco3)nc3ccccc23)c(N)n(Cc2ccccc2)c1=O	APEX1 inh inconclusive, RECQ1 inh 32µM, BLM inh inconclusive, L3MBTL1 block inconclusive
NC(=O)c1ccnc2c(O)cccc12	L3MBTL1 block 14µM (no result: RECQ1 inh, BLM inh)
Cc1nc(SCC(=O)c2ccccc2)c(C#N)c(-c2ccco2)c1C(=O)NCc1ccco1	BLM inh 25µM, L3MBTL1 block inconclusive
COc1ccc(S(=O)(=O)NCc2cccs2)cc1	APEX1 inh 13µM (no result: L3MBTL1 block)
COc1cc(OC)cc(C2=Nn3c(nnc3-c3ccccc3O)SC2)c1	none (no result: L3MBTL1 block)
NC(=O)C1CCN(c2nc(-c3cccc4ccccc34)cs2)CC1	none (no result: RECQ1 inh, BLM inh, L3MBTL1 block)
O=C(N/N=C/c1ccc(-c2ccccc2C(=O)O)o1)c1cccs1	L3MBTL1 block 25µM
Fc1ccc(NC(=S)Nc2cccc3cnccc23)cc1	BLM inh 22µM
Cc1cc(C)c2nc(C)cc(N/N=C/c3ccc(O)cc3)c2c1	APEX1 inh inconclusive, BLM inh 32µM (no result: RECQ1 inh)
O=S(=O)(c1cccc(-c2n[nH]c(=S)n2-c2ccccc2)c1)N1CCCC1	none (no result: RECQ1 inh, BLM inh, L3MBTL1 block)
CC(=O)c1cc2c(cc1NC(=O)c1c(C)nn(-c3ccc(C)cc3)c1-n1cccc1)OCO2	none (no result: APEX1 inh, RECQ1 inh, L3MBTL1 block)
CCCCN(CCCC)Cc1ccc(C(=O)NNC(=O)Nc2ccccc2)o1	none (no result: L3MBTL1 block)
COc1cc(O)c2c(c1)C(=O)c1cc(C)cc(O)c1C2=O	none (no result: L3MBTL1 block)
COc1ccc(-c2cc(C(F)(F)F)nc(SCC(=O)NCc3ccc(OC)c(OC)c3)n2)cc1	none (no result: APEX1 inh, RECQ1 inh, L3MBTL1 block)
CC1=C(C#N)C(=O)NC(=O)/C1=C\c1ccc(-c2ccc(C)cc2[N+](=O)[O-])o1	APEX1 inh inconclusive, L3MBTL1 block 25µM
CC(=O)c1sc2nc(CSc3nnnn3-c3ccccc3)[nH]c(=O)c2c1C	BLM inh 16µM, L3MBTL1 block inconclusive
CN(C)Cc1cc(C(C)(C)C)cc(C(C)(C)C)c1O	none
O=C(c1coc(=O)c(Br)c1)N1CCCc2ccccc21	APEX1 inh inconclusive, RECQ1 inh 35µM, BLM inh inconclusive, L3MBTL1 block inconclusive
CCc1ccc(C(=O)c2cn(CC(=O)Nc3cc(OC)ccc3OC)c3ccc(C)cc3c2=O)cc1	none (no result: APEX1 inh, RECQ1 inh, L3MBTL1 block)
